# Test results from the supplement of paper PMC10037445.
# Values joined by “and” are separate entries in the source; they are usually repeats but may differ in a detail not shown here. Equal entries are not always repeated. Whole data set: some 2,900 compounds, median “NF-kB SEAP reporter activity, fold change vs agonist alone” near 0.99, cut for the highest 2% near 2.6. The sample holds the highest values, similar compounds and a random draw of the others, so the mix is not that of the screen.
# Legend:
# RAW-Dual [1] = test: NF-kB SEAP reporter activity, fold change vs agonist alone; higher = enhanced NF-kB activity
# Method in brief: (§1)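 Library stock was pin-tooled at 50 nL into 384-well plates of RAW-Dual macrophages (50,000 cells/well, DMEM), followed 1 h later by a PRR agonist, and the cells were kept at 37 °C, 5% CO2. Supernatant collected after 20 hours was read for IRF by QuantiLuc luminescence and for NF-κB by QuantiBlue absorbance at 620 nm. Reporter activity is fold change over agonist-alone wells, and a well counted as cytotoxic when its IncuCyte confluency was below 70% of agonist controls in both mask sets.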
# RAW-Dual [2] = test: NF-kB SEAP reporter activity, fold change vs agonist alone; cytotoxicity flag (confluency mask): not cytotoxic; higher = enhanced NF-kB activity
# Method in brief: as §1
# RAW-Dual [3] = test: NF-kB SEAP reporter activity, fold change vs agonist alone; cytotoxicity flag (confluency mask): cytotoxic (confluency <70% of control); higher = enhanced NF-kB activity
# Method in brief: as §1
# [4] = library stock concentration (final ~1000-fold dilution): 10 mM, cytotoxicity flag (confluency mask): not cytotoxic, agonist: Imiquimod (TLR7) […]
# [5] = library stock concentration (final ~1000-fold dilution): 10 mM, cytotoxicity flag (confluency mask): not cytotoxic, agonist: MPLA (TLR4) […]
# [6] = agonist: ODN 1826 (TLR9) 0.5 ug/mL
# [7] = agonist: Pam2CSK4 (TLR2/6) 0.1 ug/mL
# [8] = agonist: Pam3CSK4 (TLR2/1) 0.1 ug/mL
# [9] = library stock concentration (final ~1000-fold dilution): 10 mM, cytotoxicity flag (confluency mask): cytotoxic (confluency <70% of control), agonist: Imiquimod (TLR7) […]
# [10] = library stock concentration (final ~1000-fold dilution): 10 mM, cytotoxicity flag (confluency mask): cytotoxic (confluency <70% of control), agonist: MPLA (TLR4) […]
compound,measurement,setting,value
CC(=O)ON=C1C(c2c(O)[nH]c3cc(Br)ccc23)=Nc2ccccc21,NF-kB SEAP reporter activity,RAW-Dual [1]; [4],1.07
same,NF-kB SEAP reporter activity,RAW-Dual [1]; [5],1.48
CC(=O)ON=C1C(c2c(O)[nH]c3cc(Br)ccc23)=Nc2ccccc21 (library stock concentration (final ~1000-fold dilution): 10 mM),NF-kB SEAP reporter activity,RAW-Dual [2]; agonist: LPS (TLR4) 0.1 ug/mL,3.28
same,NF-kB SEAP reporter activity,RAW-Dual [2]; [6],1.19
same,NF-kB SEAP reporter activity,RAW-Dual [2]; [7],1.55
same,NF-kB SEAP reporter activity,RAW-Dual [2]; [8],1.41
CCN(CC)CCOC(=O)C(Cc1cccc2ccccc12)CC1CCCO1.O=C(O)C(=O)O (configuration not stated) (library stock concentration (final ~1000-fold dilution): 10 mM),NF-kB SEAP reporter activity,RAW-Dual [2]; agonist: LPS (TLR4) 0.1 ug/mL,1.08
same,NF-kB SEAP reporter activity,RAW-Dual [2]; [6],0.731
same,NF-kB SEAP reporter activity,RAW-Dual [2]; [7],0.761
same,NF-kB SEAP reporter activity,RAW-Dual [2]; [8],1.01
CCN(CC)CCOC(=O)C(Cc1cccc2ccccc12)CC1CCCO1.O=C(O)C(=O)O (configuration not stated),NF-kB SEAP reporter activity,RAW-Dual [1]; [5],0.821
Nc1nc(NCCNc2ncc(-n3ccnc3)c(-c3ccc(Cl)cc3Cl)n2)ccc1[N+](=O)[O-] (library stock concentration (final ~1000-fold dilution): 10 mM),NF-kB SEAP reporter activity,RAW-Dual [2]; agonist: LPS (TLR4) 0.1 ug/mL,2.5
same,NF-kB SEAP reporter activity,RAW-Dual [2]; [6],2.96
same,NF-kB SEAP reporter activity,RAW-Dual [2]; [7],1.46
same,NF-kB SEAP reporter activity,RAW-Dual [2]; [8],2.83
Nc1nc(NCCNc2ncc(-n3ccnc3)c(-c3ccc(Cl)cc3Cl)n2)ccc1[N+](=O)[O-],NF-kB SEAP reporter activity,RAW-Dual [1]; [4],2.49
same,NF-kB SEAP reporter activity,RAW-Dual [1]; [5],2.25
Cc1cncc(CN2CCC(=C3c4ccc(Cl)cc4CCc4cccnc43)CC2)c1.O=C(O)/C=C/C(=O)O (library stock concentration (final ~1000-fold dilution): 10 mM),NF-kB SEAP reporter activity,RAW-Dual [3]; agonist: LPS (TLR4) 0.1 ug/mL,0.652
same,NF-kB SEAP reporter activity,RAW-Dual [3]; [6],0.37
same,NF-kB SEAP reporter activity,RAW-Dual [3]; [7],0.456
same,NF-kB SEAP reporter activity,RAW-Dual [3]; [8],0.408
Cc1cncc(CN2CCC(=C3c4ccc(Cl)cc4CCc4cccnc43)CC2)c1.O=C(O)/C=C/C(=O)O,NF-kB SEAP reporter activity,RAW-Dual [1]; [9],1.02
same,NF-kB SEAP reporter activity,RAW-Dual [1]; [10],0.719
CCC1OC(=O)C(C)C(OC2CC(C)(OC)C(O)C(C)O2)C(C)C(OC2OC(C)CC(N(C)C)C2O)C(C)(O)CC(C)CN(C)C(C)C(O)C1(C)O.O.O (configuration not stated),NF-kB SEAP reporter activity,RAW-Dual [1]; [4],0.506
same,NF-kB SEAP reporter activity,RAW-Dual [1]; [5],1.46
CCC1OC(=O)C(C)C(OC2CC(C)(OC)C(O)C(C)O2)C(C)C(OC2OC(C)CC(N(C)C)C2O)C(C)(O)CC(C)CN(C)C(C)C(O)C1(C)O.O.O (configuration not stated) (library stock concentration (final ~1000-fold dilution): 10 mM),NF-kB SEAP reporter activity,RAW-Dual [2]; agonist: LPS (TLR4) 0.1 ug/mL,1.49
same,NF-kB SEAP reporter activity,RAW-Dual [2]; [6],0.371
same,NF-kB SEAP reporter activity,RAW-Dual [2]; [7],0.896
same,NF-kB SEAP reporter activity,RAW-Dual [2]; [8],0.978
Cn1cc(-c2ccc3ncc(Cc4ccc5ncccc5c4)n3n2)cn1 (library stock concentration (final ~1000-fold dilution): 10 mM),NF-kB SEAP reporter activity,RAW-Dual [2]; agonist: LPS (TLR4) 0.1 ug/mL,1.88
same,NF-kB SEAP reporter activity,RAW-Dual [2]; [6],1.35
same,NF-kB SEAP reporter activity,RAW-Dual [2]; [7],1.31
same,NF-kB SEAP reporter activity,RAW-Dual [2]; [8],1.47
COc1cc(OC)cc(N(CCNC(C)C)c2ccc3ncc(-c4cnn(C)c4)nc3c2)c1 (library stock concentration (final ~1000-fold dilution): 10 mM),NF-kB SEAP reporter activity,RAW-Dual [3]; agonist: LPS (TLR4) 0.1 ug/mL,3.64
same,NF-kB SEAP reporter activity,RAW-Dual [3]; [6],0.427
same,NF-kB SEAP reporter activity,RAW-Dual [3]; [7],1.06
same,NF-kB SEAP reporter activity,RAW-Dual [3]; [8],1.57
Cn1cc(-c2ccc3ncc(Cc4ccc5ncccc5c4)n3n2)cn1,NF-kB SEAP reporter activity,RAW-Dual [1]; [4],1.37
same,NF-kB SEAP reporter activity,RAW-Dual [1]; [5],1.23
COc1cc2ncc(-c3ccccc3)nc2cc1OC (library stock concentration (final ~1000-fold dilution): 10 mM),NF-kB SEAP reporter activity,RAW-Dual [2]; agonist: LPS (TLR4) 0.1 ug/mL,1.78
same,NF-kB SEAP reporter activity,RAW-Dual [2]; [6],1.28
same,NF-kB SEAP reporter activity,RAW-Dual [2]; [7],0.915
same,NF-kB SEAP reporter activity,RAW-Dual [2]; [8],0.864
COc1cc2ncc(-c3ccccc3)nc2cc1OC,NF-kB SEAP reporter activity,RAW-Dual [1]; [4],1.16
same,NF-kB SEAP reporter activity,RAW-Dual [1]; [5],1.39
COc1cc(OC)cc(N(CCNC(C)C)c2ccc3ncc(-c4cnn(C)c4)nc3c2)c1,NF-kB SEAP reporter activity,RAW-Dual [1]; [9],1.76
same,NF-kB SEAP reporter activity,RAW-Dual [1]; [10],2.21
Br.COc1ccc2c3c1OC1CC(O)C=CC31CCN(C)C2 (configuration not stated),NF-kB SEAP reporter activity,"RAW-Dual [1]; library stock concentration (final ~1000-fold dilution): 10 mM water, cytotoxicity flag (confluency mask): not cytotoxic, agonist: Imiquimod (TLR7) […]",0.936
same,NF-kB SEAP reporter activity,"RAW-Dual [1]; library stock concentration (final ~1000-fold dilution): 10 mM water, cytotoxicity flag (confluency mask): not cytotoxic, agonist: MPLA (TLR4) […]",0.997
Br.COc1ccc2c3c1OC1CC(O)C=CC31CCN(C)C2 (configuration not stated) (library stock concentration (final ~1000-fold dilution): 10 mM water),NF-kB SEAP reporter activity,RAW-Dual [2]; agonist: LPS (TLR4) 0.1 ug/mL,1.12
same,NF-kB SEAP reporter activity,RAW-Dual [2]; [6],1.02
same,NF-kB SEAP reporter activity,RAW-Dual [2]; [7],1.12
same,NF-kB SEAP reporter activity,RAW-Dual [2]; [8],1.16
CC(C)C(C(=O)O)N1C(=O)/C(=C/c2ccc(Br)cc2)SC1=S (configuration not stated),NF-kB SEAP reporter activity,RAW-Dual [1]; [4],0.992
same,NF-kB SEAP reporter activity,RAW-Dual [1]; [5],1.01
CC(C)C(C(=O)O)N1C(=O)/C(=C/c2ccc(Br)cc2)SC1=S (configuration not stated) (library stock concentration (final ~1000-fold dilution): 10 mM),NF-kB SEAP reporter activity,RAW-Dual [2]; agonist: LPS (TLR4) 0.1 ug/mL,1.12
same,NF-kB SEAP reporter activity,RAW-Dual [2]; [6],0.953
same,NF-kB SEAP reporter activity,RAW-Dual [2]; [7],0.947
same,NF-kB SEAP reporter activity,RAW-Dual [2]; [8],1.05
CC1(C)C(C(=O)O)N2C(=O)CC2S1(=O)=O (configuration not stated) (library stock concentration (final ~1000-fold dilution): 10 mM),NF-kB SEAP reporter activity,RAW-Dual [2]; agonist: LPS (TLR4) 0.1 ug/mL,1.04 and 0.881
same,NF-kB SEAP reporter activity,RAW-Dual [2]; [6],1.01 and 1.03
same,NF-kB SEAP reporter activity,RAW-Dual [2]; [7],0.96 and 1.14
same,NF-kB SEAP reporter activity,RAW-Dual [2]; [8],1.05 and 1.19
Cl.O=c1[nH]ccc2c(S(=O)(=O)N3CCCNCC3)cccc12 (library stock concentration (final ~1000-fold dilution): 10 mM),NF-kB SEAP reporter activity,RAW-Dual [2]; agonist: LPS (TLR4) 0.1 ug/mL,1.22
same,NF-kB SEAP reporter activity,RAW-Dual [2]; [6],0.968
same,NF-kB SEAP reporter activity,RAW-Dual [2]; [7],1.05
same,NF-kB SEAP reporter activity,RAW-Dual [2]; [8],1.23
Cl.O=c1[nH]ccc2c(S(=O)(=O)N3CCCNCC3)cccc12,NF-kB SEAP reporter activity,RAW-Dual [1]; [4],1
same,NF-kB SEAP reporter activity,RAW-Dual [1]; [5],0.986
CCN(CC)Cc1ccc2cc(COC(=O)Nc3ccc(C(=O)NO)cc3)ccc2c1.Cl.O (library stock concentration (final ~1000-fold dilution): 10 mM),NF-kB SEAP reporter activity,RAW-Dual [2]; agonist: LPS (TLR4) 0.1 ug/mL,7.02
same,NF-kB SEAP reporter activity,RAW-Dual [2]; [6],0.922
same,NF-kB SEAP reporter activity,RAW-Dual [2]; [7],1.87
same,NF-kB SEAP reporter activity,RAW-Dual [2]; [8],1.04
COc1ccc(Cn2ccc3ccc(C(=O)NO)cc32)cc1 (library stock concentration (final ~1000-fold dilution): 10 mM),NF-kB SEAP reporter activity,RAW-Dual [2]; agonist: LPS (TLR4) 0.1 ug/mL,0.996
same,NF-kB SEAP reporter activity,RAW-Dual [2]; [6],0.62
same,NF-kB SEAP reporter activity,RAW-Dual [2]; [7],0.788
same,NF-kB SEAP reporter activity,RAW-Dual [2]; [8],0.588
